In PubChem BioAssay AID651571 (The Scripps Research Institute Molecular Screening Center, 2012) one finds inhibition data, which are given here for 63 compounds.

Out of some 1,500 compounds screened, about 1,300 (87%) were called active. So high a share suggests a set chosen from earlier hits. The list is a sample of the results. Unmarked numbers belong to inactive results. Rule as the data show it: active = inhibition above about 9%; inactive = the rest.

This assay is described as follows: binders of anti-gp120 antibody PG9, confirmation, biochemical, TR-FRET (AID 651571). To be noted: TR-FRET PG9 antibody binding, at 6.7 µM, hits give high values. (In TR-FRET formats the signal depends on donor and acceptor labels being close together.)
As to `O=C(NCc1ccc(Cl)cc1)c1cc2c(nc3sccn32)s1`, the inhibition (in general, the change of the read-out against control, counted positive when it falls) was 17.8% (active).

On to `CC1(C)Cc2ccccc2-c2[nH]c(=S)[nH]c(=O)c21`, for which the inhibition is 9.89% (active).

With `CCOc1cccc(NC(=O)Cn2nc(-c3ccc4c(c3)OCCO4)ccc2=O)c1`, the inhibition is 14.5% (active).

Turning to `Cc1cccc(Nc2nc3c(S(=O)(=O)c4ccccc4)nnn3c3ccccc23)c1C`, the inhibition was 41.2% (active).

Take `C=CCn1c(=NC(=O)c2ccc(S(=O)(=O)N3CCCC3)cc2)sc2cc(NC(C)=O)ccc21`: the inhibition was 29.4% (active).

Turning to `COc1cccc(-n2c(SCC(=O)c3c[nH]c4ccccc34)nc3ccccc3c2=O)c1`, the inhibition is 27% (active).

On to `COc1ccc(CC(=O)Nc2ccc(-c3nnc(-c4ccccc4)o3)cc2)cc1`, for which the inhibition is 18.3% (active).

Regarding `Cc1ccc(-c2cc(C(=O)NCc3cn(C)nc3C)c3cc(Br)ccc3n2)cc1`, the inhibition was 18.5% (active).

Consider `Cc1cc(C)cc(NC(=O)C2CCCN(S(=O)(=O)c3ccc4[nH]c(=O)ccc4c3)C2)c1` (stereo not drawn), for which the inhibition was 23.8% (active).

On to `O=C(Nc1cccc(S(=O)(=O)Nc2ccc(Cl)cc2)c1)c1ccc2c(c1)OCCO2`, for which the inhibition is 23.1% (active).

`S=c1[nH]c2ccccc2c2ccccc12`: the inhibition was 14.6% (active).

As for `CCn1c(SCC(=O)Nc2cccc(F)c2)nnc1-c1cc2cc(Br)ccc2o1`, the inhibition was 40.1% (active).

With `C=CCOc1cccc(C2C(C(=O)c3ccc(C)o3)=C(O)C(=O)N2CCCn2ccnc2)c1` (stereo not drawn), the inhibition was 19.4% (active).

Regarding `CCOc1ccc2cc(C#N)c(SCC(=O)OC)nc2c1`, the inhibition was 48.4% (active).

Regarding `N#Cc1c(-c2cccs2)nc(SCC(=O)c2ccc(Br)cc2)[nH]c1=O`, the inhibition was 29.8% (active).

For `COc1cccc(-c2ccc(C#N)c(SCC(=O)NCCc3ccc(Cl)cc3)n2)c1`, the inhibition was 7.22%.

In the case of `N#C/C=C1\Sc2ccccc2C(=O)N1CC(=O)N1CCN(S(=O)(=O)c2ccccc2)CC1`, the inhibition was 22.1% (active).

Turning to `Cn1c(=S)sc2ccc3ccccc3c21`, the inhibition is 11.9% (active).

With `N#Cc1ccccc1NC(=O)c1cccc(COc2ccc(Cl)cc2Cl)c1`, the inhibition is 15.1% (active).

As for `CCn1nnc2cc(C(=O)Nc3ccc(C(=O)OC(C)C)cc3)ccc21`, the inhibition is 25.6% (active).

For the compound `O=C(Oc1ccccc1)Oc1ccc2c(c1)oc(=O)c1ccccc12`, the inhibition was 46.9% (active).

Consider `CC(=O)c1sc2nc(SCC(=O)N3CCCCC3)[nH]c(=O)c2c1C`, for which the inhibition is 25.6% (active).

Take `COC(=O)c1ccc(NC(=S)Nc2cccc(C)n2)cc1`: the inhibition is 11% (active).

On to `N#Cc1c(N)nc2c3c(sc(=N)c2c1N)NC(=O)CC3c1ccccc1Cl` (stereo not drawn), for which the inhibition was 24.9% (active).

With `O=C(N=C1SC2CS(=O)(=O)CC2N1Cc1ccccc1)c1ccccc1` (stereo not drawn), the inhibition was 34.1% (active).

As to `Cc1ccc(-n2c(SCC(=O)NCCC3=CCCCC3)nc3n[nH]c(C)c3c2=N)cc1Cl`, the inhibition is 22.1% (active).

Take `Cc1nc(-c2ccccc2)sc1-c1nc(-c2ccccc2)ncc1S(=O)(=O)c1ccccc1`: the inhibition is 8.54%.

Take `COC(=O)C1=C(C)N(Cc2ccccc2C(F)(F)F)C(=NCc2ccc(OC)cc2)NC1c1cccc(C(F)(F)F)c1` (stereo not drawn): the inhibition is 6.91%.

For `O=C(O)CCCCCNc1ncnc2ccc(Br)cc12`, the inhibition was 28.1% (active).

Turning to `CCOc1ccc(C(=O)COC(=O)c2ccc(-n3cnnn3)cc2)cc1`, the inhibition was 27.8% (active).

Regarding `O=C(O)CCC(=O)Nc1nc2ccc([N+](=O)[O-])cc2s1`, the inhibition was 5.06%.

As to `O=C(COC(=O)c1ccc2c(c1)OCCO2)NCc1ccccc1Cl`, the inhibition was 29.8% (active).

On to `COc1ccc(Cl)cc1NC(=O)Cn1nc(-c2ccc(C)cc2)n(C)c1=S`, for which the inhibition was 12.2% (active).

For the compound `O=C(Nc1nnc(-c2ccccc2F)s1)c1ccccc1F`, the inhibition is 38.5% (active).

Regarding `O=C1C(=O)N(CCN2CCOCC2)C(c2cccc(Cl)c2)/C1=C(/O)c1ccc2c(c1)OCO2` (stereo not drawn), the inhibition was 26.7% (active).

Consider `COc1cccc(NS(=O)(=O)c2ccc3[nH]cc(C(=O)NCCCOC(C)C)c(=O)c3c2)c1`, for which the inhibition was 18.6% (active).

For `Cc1nc2cc(NC(=O)CSc3nc4c(C)cccc4cc3C#N)ccc2s1`, the inhibition was 46.4% (active).

On to `Cc1ccc(-n2ncc3c(=O)n(-c4ccc(C)c(C)c4)c(-c4ccco4)nc32)cc1`, for which the inhibition was 8.17%.

Take `Cc1nc2nc(SCC(=O)c3ccccc3)[nH]c2cc1Br`: the inhibition is 28.4% (active).

For `COc1ccc(CCNC(=O)CSc2nc(-c3ccc(OC)c(OC)c3)ccc2C#N)cc1`, the inhibition was 26% (active).

With `C=CCn1c(=NC(=O)c2cccs2)sc2cc(NC(C)=O)ccc21`, the inhibition was 9.74% (active).

Consider `CCc1ccc(NC(=O)CSc2nnc(-c3cnccn3)n2Cc2ccco2)cc1`, for which the inhibition was 22.4% (active).

`CC(=O)c1sc(NC(=O)CCCOc2ccccc2C)nc1C`: the inhibition was 18.4% (active).

For the compound `Cc1c(-c2ccccc2)nc(N)c(C#N)c1-c1cccs1`, the inhibition is 18.6% (active).

For `COc1ccc(-c2c(C)nn3c(N4CCC(C(=O)N5CCCCC5)CC4)cc(C)nc23)cc1OC`, the inhibition was 13.9% (active).

As for `O=C(Nc1c(Br)cc2c(c1Br)Cc1cc([N+](=O)[O-])ccc1-2)C(Cl)Cl`, the inhibition is 51.1% (active).

In the case of `O=C(C1=C(O)C(=O)N(Cc2ccccc2)C1c1ccco1)c1ccco1` (stereo not drawn), the inhibition is 31.8% (active).

As to `N#Cc1ccccc1Sc1ccccc1C(=O)OCC(=O)NC1CCCCC1`, the inhibition was 27.3% (active).

Consider `COCCCNc1nc2c(-c3cccc(C)c3)nnn2c2ccc(Cl)cc12`, for which the inhibition is 19.2% (active).

For `CCOc1cc2ccccc2cc1C(=O)Nc1ccccn1`, the inhibition was 12.1% (active).

Take `Cc1cc(Br)ccc1NC(=O)c1sc2ncn(CC(=O)N3CCN(c4ccccn4)CC3)c(=O)c2c1C`: the inhibition is 5.44%.

For `COc1ccc(-n2nnnc2-c2nc3ccccc3s2)cc1`, the inhibition is 30.8% (active).

As to `COc1ccc(-c2csc(NC(=O)c3ccc(N4C(=O)CCC4=O)cc3)n2)cc1OC`, the inhibition is 15.2% (active).

On to `Fc1cc(F)c2nc(Nc3nc4c(F)cccc4s3)sc2c1`, for which the inhibition is 9.6% (active).

On to `CCCCNC(=O)CSc1nc2n[nH]c(C)c2c(=N)n1-c1cccc(Cl)c1C`, for which the inhibition was 38.3% (active).

Regarding `Cc1cc2c(cc1C)N1C(=O)c3cc4ccccc4cc3NC(=O)C1C(=O)N2` (stereo not drawn), the inhibition is 12.3% (active).

As to `CCCOc1ccc(C2C(C(=O)c3ccc(C)o3)=C(O)C(=O)N2CCCn2ccnc2)cc1` (stereo not drawn), the inhibition was 53% (active).

Consider `CCOC(=O)c1c(C)[nH]c(C(=O)OCC(=O)c2ccc(OC)cc2OC)c1C`, for which the inhibition was 45.1% (active).

`COCCNC(=O)c1cc2c(Br)ccc(Br)c2nc1N`: the inhibition was 16.4% (active).

In the case of `CC(C)OCCCNC(=O)c1cc(Sc2ccc(F)cc2)nc2ccccc12`, the inhibition is 25.9% (active).

In the case of `O=C1COc2ccc(C(=O)COC(=O)c3ccccc3Cl)cc2N1`, the inhibition is 24.8% (active).

Regarding `CC(=O)c1cc(C#N)c(SCC(=O)Nc2nccs2)nc1C`, the inhibition is 27.5% (active).

As to `CCCc1nc(SCC(=O)Nc2ccc(S(=O)(=O)N(C)C)cc2)c2ccccc2n1`, the inhibition is 34.5% (active).
